Assay outcomes from PubChem.
LYPLA1 inh = counter-screen for PME1 inhibitors: inhibitors of human LYPLA1. hit rate 0.16% among 320,000. O75608. recombinant LYPLA1, FP-Rh probe fluorescence polarization. inhibition, % at 5.9 µM;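 active = inhibition above the mean of all tested compounds plus 3 SD, set per campaign, cut at about 14% in these data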;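 note: inhibitors block serine hydrolase probe labeling of LYPLA1 so polarization falls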
PREPL inh = inhibitors of human prolyl oligopeptidase-like enzyme PREPL | Q4J6C6 | recombinant PREPL, fluorescence polarization activity-based probe | inhibition, % at 5.96 µM | hit rate 0.68% among 320,000 | AID 2751
Target sequence (Q4J6C6 whole entry, looked up): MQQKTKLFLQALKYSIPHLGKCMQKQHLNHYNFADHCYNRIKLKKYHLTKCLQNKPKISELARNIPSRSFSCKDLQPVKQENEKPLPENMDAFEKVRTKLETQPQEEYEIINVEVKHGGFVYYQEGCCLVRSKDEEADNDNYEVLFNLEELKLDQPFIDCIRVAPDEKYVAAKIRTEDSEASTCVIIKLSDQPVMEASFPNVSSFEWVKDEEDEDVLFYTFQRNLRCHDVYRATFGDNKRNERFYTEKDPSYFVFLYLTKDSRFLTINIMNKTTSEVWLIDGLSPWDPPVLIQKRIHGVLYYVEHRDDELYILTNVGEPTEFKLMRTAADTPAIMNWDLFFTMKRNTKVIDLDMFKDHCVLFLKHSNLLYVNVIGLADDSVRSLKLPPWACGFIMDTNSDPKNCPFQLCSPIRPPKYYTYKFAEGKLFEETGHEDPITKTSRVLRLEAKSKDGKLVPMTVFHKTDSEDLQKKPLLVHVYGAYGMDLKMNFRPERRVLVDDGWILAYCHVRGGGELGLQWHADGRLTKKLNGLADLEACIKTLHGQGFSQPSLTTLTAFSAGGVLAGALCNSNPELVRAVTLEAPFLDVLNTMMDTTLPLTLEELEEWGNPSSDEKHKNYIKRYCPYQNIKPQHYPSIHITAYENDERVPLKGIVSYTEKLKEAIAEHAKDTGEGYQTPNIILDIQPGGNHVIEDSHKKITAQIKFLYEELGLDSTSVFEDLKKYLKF
MEX-5 binding = C. elegans MEX-5 TCR-2 RNA binding activity; activity score (negative = inhibition of binding), % at 10 µM; AID 1832; hit rate 0.38% among 300,000; Q9XUB2; MEX-5/FITC-TCR2 RNA binding, fluorescence polarization; hits give low values;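 active = inhibition past about -25% in most replicates, and total fluorescence under double the plate's negative control median, limit read from the data; inconclusive = replicates evenly split on the limit, or fluorescence at least double controls; inactive = too little inhibition in most replicates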
LYPLA2 inh = blocks human lysophospholipase 2, a PME1 counter-screen; recombinant LYPLA2, FP-Rh probe fluorescence polarization; O95372; AID 2177; inhibition, % at 5.9 µM; hit rate 0.38% among 320,000;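 active = inhibition above the screen-wide mean plus 3 SD, limit set per campaign, cut at about 26% in these data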
Fam108B inh = blocks mouse Fam108B hydrolase in RBBP9 counter-screen; recombinant Fam108B, FP-Rh probe fluorescence polarization; hit rate 0.33% among 300,000; inhibition, % at 9.51 µM;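 active = inhibition above the screen mean inhibition plus 3 SD, computed separately per campaign, cut at about 18% in these data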;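 note: inhibitors lower polarization as less probe binds the enzyme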
PME-1 primary = blocks human protein phosphatase methylesterase 1; Q9Y570; recombinant PME-1, FP-Rh probe fluorescence polarization; inhibition, % at 5.9 µM; hit rate 0.53% among 320,000; AID 2130;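 active = inhibition above the campaign mean of all compounds plus 3 SD, cut at about 26% in these data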;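 note: competitive labeling of PME-1 active site by serine hydrolase directed probe; inhibitors block probe labeling so polarization falls and inhibition rises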
Fam108b confirm = confirmation of mouse Fam108b serine hydrolase inhibitors; shares compounds with Fam108B inh; recombinant Fam108b, FP-Rh probe fluorescence polarization; inhibition, % at 9.51 µM; hit rate 44% among 930; AID 1978;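 active = inhibition above a limit from the primary screen, the mean over all compounds plus 3 SD, cut at about 19% in these data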;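 note: inhibitors free the probe so polarization falls as inhibition rises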
Fam108b ABPP HTS = inhibits mouse Fam108b in gel-based ABPP; inhibition, % at 20 µM; recombinant Fam108b, fluorophosphonate probe; shares compounds with Fam108B inh; AID 588649; hit rate 44% among 260; in the data active = inhibition above about 40%
LYPLA1 confirm = counter-screen for PME1 inhibitors: confirmation of human LYPLA1 inhibitors; recombinant LYPLA1, FP-Rh probe fluorescence polarization; shares compounds with LYPLA1 inh; AID 2233; hit rate 69% among 480; inhibition, % at 5.9 µM;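 active = mean inhibition across replicates above the hit cutoff set in the primary screen, cut at about 15% in these data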;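 note: loss of FP-Rh probe labeling of LYPLA1 seen as lower polarization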
LYPLA2 conf = counter-screen for PME1 inhibitors: confirmation of human LYPLA2 inhibitors. shares compounds with LYPLA2 inh. recombinant LYPLA2, FP-Rh probe fluorescence polarization. inhibition, % at 5.9 µM. hit rate 72% among 1,100;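 active = mean inhibition across replicates above the hit cutoff set in the primary screen, cut at about 26% in these data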;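 note: blocked labeling of the enzyme by serine hydrolase FP-Rh probe lowers polarization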
PREPL confirm = human PREPL inhibition, confirmation; hit rate 67% among 2,000; recombinant PREPL, fluorescence polarization activity probe; AID 2803; inhibition, % at 5.96 µM; shares compounds with PREPL inh
Numbers stand for hits; 0 = inactive; ? = inconclusive; - = no result given. Shown are actives, neighbours in structure and some others; about 1.6% of the full set was active somewhere. Cut-off read from the data, not from the text of the source, unless noted: active = inhibition above about 43%; inactive = the rest.

SMILES	LYPLA1 inh	PREPL inh	MEX-5 binding	LYPLA2 inh	Fam108B inh	PME-1 primary	Fam108b confirm	LYPLA1 confirm	LYPLA2 conf	PREPL confirm	others
COc1ccc(/C=N\N=C(N)N)cc1	0	0	0	0	0	0	-	-	-	-
O=C1Nc2ccc(Br)cc2C(c2ccc(Cl)cc2)=NC1O (stereo not drawn)	-	-	0	-	-	-	-	-	-	-
Oc1cc2c(cc1CN1CCN(c3ccccc3F)CC1)OCO2	0	0	0	0	0	0	-	-	-	-
O=C1C(=O)c2ccccc2-c2ccccc21	83	53	0	85	64	37	65	85	90	50	Fam108b ABPP HTS=0
CCOC(=O)c1c(NS(=O)(=O)c2ccccc2)n(CCCOC)c2nc3ccccc3nc12	83	46	-26	96	0	33	-	0	0	0
COc1cccc(OP(=O)(Nc2ccccc2)Oc2cccc(OC)c2)c1	0	0	0	0	0	0	-	-	-	-
CCn1nc(-c2ccccc2)nc2c(=O)n(C)c(=O)nc1-2	89	56	?	96	65	42	86	-	-	44	Fam108b ABPP HTS=0
CN1CC(C(=O)c2cccc(C(F)(F)F)c2)C(c2ccc(Cl)cc2)C1 (stereo not drawn)	0	0	0	0	20	0	0	-	-	-
Cc1ccccc1CN1CCNCC1	0	0	0	0	0	0	-	-	-	-
Clc1ccc(C(c2ccc(Cl)cc2)n2cc[n+](CC(OCc3ccc(Cl)cc3Cl)c3ccc(Cl)cc3Cl)c2)cc1 (stereo not drawn)	22	0	-	32	0	0	-	52	43	-
[O-][n+]1onc2c1CCC1N(O)CCC21O (stereo not drawn)	0	0	0	0	0	0	-	-	-	-
CC1Oc2cc3c(-c4c(O)cc(O)c5c(O)c6c(cc45)OC(C)C(C)C6=O)c(O)cc(O)c3c(O)c2C(=O)C1C (stereo not drawn)	0	85	0	0	41	28	37	-	-	-	Fam108b ABPP HTS=0
CC(=O)c1ccc2c(c1)C1C(Cl)C(Sc3ccccc3[N+](=O)[O-])CC1C(c1ccccc1)N2 (stereo not drawn)	0	0	0	0	38	70	0	-	-	-
NC(N)=N/N=C/c1ccc(N(c2ccccc2)c2ccccc2)cc1	0	77	0	0	19	0	19	-	-	68
O=C(O)c1[nH]c(=O)[nH]c(=O)c1F	0	0	0	0	0	0	-	-	-	-
CC(C)OCCCNC(=O)c1c(N)n(Cc2cccs2)c2nc3ccccc3nc12	0	0	0	0	19	0	0	-	-	-
C[n+]1c2ccccc2nc2ccc(NCCO)cc21	70	69	0	63	72	71	42	63	48	66	Fam108b ABPP HTS=0
CCOC(=O)c1ccc(NC(=O)N2C[C@@H]3C[C@@H](C2)c2cccc(=O)n2C3)cc1	0	0	0	0	0	0	-	-	-	-
CNc1ccc2nc3ccccc3[n+](C)c2c1	103	98	-42	117	102	116	67	83	94	84	Fam108b ABPP HTS=0
Oc1c(Br)c(Br)c(Br)c(Br)c1Br	25	0	-	56	-	75	-	30	58	-
CCCCn1c(=O)c(C(=O)NCc2ccccc2Cl)c(O)c2ccccc21	0	0	0	0	0	0	-	-	-	-
COc1ccc(OC)c(N2C(=O)/C(=C/c3ccco3)C(=O)NC2=S)c1	0	0	0	30	82	39	0	-	0	-
Cc1nc2c(=O)n(C)c(=O)nc-2n(C)n1	88	44	0	88	66	36	82	83	95	51	Fam108b ABPP HTS=0
COc1c2c(cc3c1OCO3)CC[N+](C)=C2	0	0	0	0	0	0	-	-	-	-
Oc1c(Br)cc(Br)cc1Br	0	0	-	0	-	0	-	-	-	-
OCCNc1c2c(nc3ccccc13)CCCC2	0	0	0	0	0	0	-	-	-	-
